Results reported in the supplement of paper PMC11732987, “Enantioselective OTUD7B fragment discovery through chemoproteomics screening and high-throughput optimisation” (Communications Chemistry, 2025).

Key:
Test in all cases: log2 ratio of Biotin-Ahx-Ub-VS probe labelling (fragment/DMSO); higher = less target engagement (more negative = stronger competition), active = hit call of the paper (q ≤ 0.05, log2 ratio ≤ -1)
Details in all cases: compound concentration: 200 uM; treatment time: 3 h
[1] = target: T1, ALG13 (UniProt Q9NP73)
T1 sequence (whole entry): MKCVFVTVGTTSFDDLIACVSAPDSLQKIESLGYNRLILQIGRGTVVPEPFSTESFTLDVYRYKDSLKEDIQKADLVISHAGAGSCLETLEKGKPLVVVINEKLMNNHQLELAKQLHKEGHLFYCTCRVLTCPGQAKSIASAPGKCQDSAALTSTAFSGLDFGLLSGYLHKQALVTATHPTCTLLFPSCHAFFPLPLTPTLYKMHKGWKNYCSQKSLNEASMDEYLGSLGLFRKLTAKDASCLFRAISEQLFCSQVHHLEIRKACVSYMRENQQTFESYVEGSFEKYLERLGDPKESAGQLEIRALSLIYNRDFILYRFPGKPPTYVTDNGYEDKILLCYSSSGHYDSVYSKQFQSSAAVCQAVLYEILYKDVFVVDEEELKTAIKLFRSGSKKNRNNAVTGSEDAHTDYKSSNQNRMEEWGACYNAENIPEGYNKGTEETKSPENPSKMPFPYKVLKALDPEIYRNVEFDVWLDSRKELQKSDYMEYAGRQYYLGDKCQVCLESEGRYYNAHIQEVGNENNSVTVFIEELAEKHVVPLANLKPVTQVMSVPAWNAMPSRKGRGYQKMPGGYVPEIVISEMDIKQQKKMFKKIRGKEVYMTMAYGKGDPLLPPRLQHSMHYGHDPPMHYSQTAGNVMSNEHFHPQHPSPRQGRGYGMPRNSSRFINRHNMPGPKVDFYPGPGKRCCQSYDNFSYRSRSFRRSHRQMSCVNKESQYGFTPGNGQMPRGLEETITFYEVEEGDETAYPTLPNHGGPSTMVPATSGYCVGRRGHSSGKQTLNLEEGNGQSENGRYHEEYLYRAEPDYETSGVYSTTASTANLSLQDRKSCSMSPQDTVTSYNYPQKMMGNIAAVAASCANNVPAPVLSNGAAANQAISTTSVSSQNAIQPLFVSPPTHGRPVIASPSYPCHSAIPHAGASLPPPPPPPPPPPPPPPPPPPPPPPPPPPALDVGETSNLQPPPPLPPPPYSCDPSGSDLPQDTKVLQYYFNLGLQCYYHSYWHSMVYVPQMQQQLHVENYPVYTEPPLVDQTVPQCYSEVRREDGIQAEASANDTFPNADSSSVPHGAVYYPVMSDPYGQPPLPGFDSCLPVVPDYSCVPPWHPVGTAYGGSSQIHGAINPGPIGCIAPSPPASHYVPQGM
Method in brief: (§1)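 Using Biotin-Ahx-Ub-VS at 0.5 µM final for 1 h, DUBs were labelled in HEK293T lysate (495 µg per sample) that had first been treated in triplicate with fragment at 200 µM or vehicle for 3 h. NeutrAvidin enrichment, LysC and trypsin digestion and diaPASEF LC-MS/MS followed. Spectronaut label-free quantities were global-median-normalised. Values are average log2 fragment/vehicle ratios by unpaired t-test, using proteins with ≥2 unique peptides.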

[2] = target: ATXN3 (UniProt P54252)
ATXN3, sequence (P54252 whole entry): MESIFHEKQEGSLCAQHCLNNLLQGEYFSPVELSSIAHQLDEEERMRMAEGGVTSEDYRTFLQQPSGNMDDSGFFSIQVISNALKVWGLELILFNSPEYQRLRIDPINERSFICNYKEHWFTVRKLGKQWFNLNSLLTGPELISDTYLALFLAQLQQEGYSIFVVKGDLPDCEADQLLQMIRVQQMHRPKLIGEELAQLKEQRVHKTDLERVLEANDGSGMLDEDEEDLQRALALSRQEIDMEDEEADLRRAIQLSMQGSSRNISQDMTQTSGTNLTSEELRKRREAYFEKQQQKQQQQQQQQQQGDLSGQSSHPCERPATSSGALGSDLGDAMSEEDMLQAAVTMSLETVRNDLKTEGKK
Method in brief: as §1

[3] = target: T2, BAP1 (UniProt Q92560)
T2 sequence (whole entry): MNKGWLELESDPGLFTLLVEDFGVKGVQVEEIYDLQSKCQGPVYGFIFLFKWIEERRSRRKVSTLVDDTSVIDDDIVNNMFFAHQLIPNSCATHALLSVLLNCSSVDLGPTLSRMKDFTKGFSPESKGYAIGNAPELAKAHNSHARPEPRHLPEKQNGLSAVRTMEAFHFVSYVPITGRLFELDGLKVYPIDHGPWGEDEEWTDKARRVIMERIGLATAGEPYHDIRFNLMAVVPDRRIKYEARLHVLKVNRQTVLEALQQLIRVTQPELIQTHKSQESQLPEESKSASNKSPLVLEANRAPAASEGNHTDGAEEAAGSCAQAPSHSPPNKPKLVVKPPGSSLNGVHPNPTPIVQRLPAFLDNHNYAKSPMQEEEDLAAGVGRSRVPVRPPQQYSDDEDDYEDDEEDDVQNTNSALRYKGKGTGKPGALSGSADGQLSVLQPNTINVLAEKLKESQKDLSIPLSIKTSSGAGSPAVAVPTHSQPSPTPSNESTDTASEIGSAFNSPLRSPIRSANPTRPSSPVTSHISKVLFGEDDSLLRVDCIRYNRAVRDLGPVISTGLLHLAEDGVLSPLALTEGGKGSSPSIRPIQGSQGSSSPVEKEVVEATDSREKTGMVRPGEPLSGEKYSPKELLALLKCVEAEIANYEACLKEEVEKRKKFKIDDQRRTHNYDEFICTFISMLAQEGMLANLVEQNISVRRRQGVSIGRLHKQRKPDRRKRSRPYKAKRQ
Method in brief: as §1

[4] = target: EIF3F (UniProt O00303)
EIF3F, sequence (O00303 whole entry): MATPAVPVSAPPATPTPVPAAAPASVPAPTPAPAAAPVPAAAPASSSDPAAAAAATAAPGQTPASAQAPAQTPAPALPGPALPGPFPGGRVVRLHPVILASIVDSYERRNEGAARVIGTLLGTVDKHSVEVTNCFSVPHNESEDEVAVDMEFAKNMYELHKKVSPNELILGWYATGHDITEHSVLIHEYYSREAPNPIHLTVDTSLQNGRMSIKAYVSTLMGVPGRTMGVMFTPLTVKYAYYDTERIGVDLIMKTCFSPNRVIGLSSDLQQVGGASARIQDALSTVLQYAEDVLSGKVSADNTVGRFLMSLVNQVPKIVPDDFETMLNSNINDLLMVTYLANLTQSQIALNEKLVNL
Method in brief: as §1

[5] = target: EIF3H (UniProt O15372)
EIF3H, sequence (O15372 whole entry): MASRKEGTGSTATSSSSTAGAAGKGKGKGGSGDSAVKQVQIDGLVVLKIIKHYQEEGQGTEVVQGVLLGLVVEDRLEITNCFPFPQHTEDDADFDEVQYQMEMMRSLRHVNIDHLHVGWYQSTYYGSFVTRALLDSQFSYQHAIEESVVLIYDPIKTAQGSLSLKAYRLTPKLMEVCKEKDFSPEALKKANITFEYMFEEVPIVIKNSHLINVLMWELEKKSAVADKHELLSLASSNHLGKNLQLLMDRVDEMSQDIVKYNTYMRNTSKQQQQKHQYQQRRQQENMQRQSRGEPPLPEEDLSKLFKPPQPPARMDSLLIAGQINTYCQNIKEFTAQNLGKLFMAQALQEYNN
Method in brief: as §1

[6] = target: T3, FAM105A (UniProt Q9NUU6)
T3 sequence (whole entry): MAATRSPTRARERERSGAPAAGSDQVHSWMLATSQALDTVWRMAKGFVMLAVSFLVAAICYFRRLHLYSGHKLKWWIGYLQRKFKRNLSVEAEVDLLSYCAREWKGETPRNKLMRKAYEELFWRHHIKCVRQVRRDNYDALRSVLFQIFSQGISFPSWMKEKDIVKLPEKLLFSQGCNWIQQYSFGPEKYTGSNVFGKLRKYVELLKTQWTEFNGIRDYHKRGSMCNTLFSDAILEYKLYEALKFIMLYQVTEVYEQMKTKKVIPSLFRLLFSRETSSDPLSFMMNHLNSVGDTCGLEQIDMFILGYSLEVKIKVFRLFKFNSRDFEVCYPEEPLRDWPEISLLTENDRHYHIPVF
Method in brief: as §1

[7] = target: OTUB1 (UniProt Q96FW1)
OTUB1, sequence (Q96FW1 whole entry): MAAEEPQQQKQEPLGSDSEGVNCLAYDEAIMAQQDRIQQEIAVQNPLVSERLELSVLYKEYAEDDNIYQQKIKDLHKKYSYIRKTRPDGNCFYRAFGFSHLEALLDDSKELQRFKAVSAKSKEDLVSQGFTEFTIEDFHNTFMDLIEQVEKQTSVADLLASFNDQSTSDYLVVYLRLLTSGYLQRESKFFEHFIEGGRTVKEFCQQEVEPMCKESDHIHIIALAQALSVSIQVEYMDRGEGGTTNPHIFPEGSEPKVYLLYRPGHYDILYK
Method in brief: as §1

[8] = target: T4, OTUD4 (UniProt Q01804)
T4 sequence (whole entry): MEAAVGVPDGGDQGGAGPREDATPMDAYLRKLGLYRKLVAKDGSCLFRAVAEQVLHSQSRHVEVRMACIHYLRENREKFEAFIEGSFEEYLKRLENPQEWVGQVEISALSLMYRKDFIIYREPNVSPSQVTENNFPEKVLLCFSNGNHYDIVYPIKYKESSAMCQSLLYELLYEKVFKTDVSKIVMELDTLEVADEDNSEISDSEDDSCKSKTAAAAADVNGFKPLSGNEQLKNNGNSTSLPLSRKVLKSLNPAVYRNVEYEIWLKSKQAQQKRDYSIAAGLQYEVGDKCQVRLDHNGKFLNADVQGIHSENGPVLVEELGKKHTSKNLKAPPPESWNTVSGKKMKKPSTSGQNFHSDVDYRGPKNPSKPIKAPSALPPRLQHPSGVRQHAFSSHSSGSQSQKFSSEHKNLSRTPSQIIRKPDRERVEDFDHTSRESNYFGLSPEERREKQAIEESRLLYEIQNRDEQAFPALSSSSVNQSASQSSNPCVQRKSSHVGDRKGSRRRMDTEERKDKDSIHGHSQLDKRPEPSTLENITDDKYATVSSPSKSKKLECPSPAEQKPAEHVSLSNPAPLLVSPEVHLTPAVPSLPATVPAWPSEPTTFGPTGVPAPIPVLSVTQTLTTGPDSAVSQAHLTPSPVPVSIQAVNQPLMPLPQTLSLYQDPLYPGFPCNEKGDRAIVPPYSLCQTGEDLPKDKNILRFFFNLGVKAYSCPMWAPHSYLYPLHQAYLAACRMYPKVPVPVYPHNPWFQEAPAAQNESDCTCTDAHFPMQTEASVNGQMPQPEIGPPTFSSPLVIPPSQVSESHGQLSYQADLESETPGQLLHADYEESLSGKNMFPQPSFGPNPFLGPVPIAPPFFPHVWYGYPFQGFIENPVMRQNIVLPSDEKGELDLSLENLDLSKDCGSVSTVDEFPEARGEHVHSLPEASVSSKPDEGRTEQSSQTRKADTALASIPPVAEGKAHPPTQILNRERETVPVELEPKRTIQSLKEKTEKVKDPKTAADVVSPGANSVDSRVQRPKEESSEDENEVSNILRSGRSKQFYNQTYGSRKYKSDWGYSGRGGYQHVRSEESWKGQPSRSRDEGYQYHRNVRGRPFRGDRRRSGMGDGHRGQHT
Method in brief: as §1

[9] = target: T5, OTUD5 (UniProt Q96G74)
T5 sequence (whole entry): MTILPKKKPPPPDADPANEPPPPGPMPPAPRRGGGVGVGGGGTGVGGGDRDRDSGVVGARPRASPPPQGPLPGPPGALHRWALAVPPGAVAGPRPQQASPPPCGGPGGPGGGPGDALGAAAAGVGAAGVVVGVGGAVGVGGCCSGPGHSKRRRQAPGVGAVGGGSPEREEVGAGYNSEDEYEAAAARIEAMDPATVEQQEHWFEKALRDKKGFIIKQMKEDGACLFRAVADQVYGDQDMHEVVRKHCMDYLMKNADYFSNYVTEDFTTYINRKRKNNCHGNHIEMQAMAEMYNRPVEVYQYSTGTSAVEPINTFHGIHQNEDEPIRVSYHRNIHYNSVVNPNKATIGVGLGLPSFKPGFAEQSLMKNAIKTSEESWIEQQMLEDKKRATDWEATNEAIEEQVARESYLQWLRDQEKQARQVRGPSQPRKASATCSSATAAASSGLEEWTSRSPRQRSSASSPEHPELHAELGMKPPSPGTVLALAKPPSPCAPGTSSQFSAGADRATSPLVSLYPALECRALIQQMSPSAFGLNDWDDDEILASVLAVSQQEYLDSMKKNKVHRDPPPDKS
Method in brief: as §1

Measured: log2 ratio of Biotin-Ahx-Ub-VS probe labelling

CC1Cc2ccccc2N1C(=O)CCl (centres undefined)
inactive: [1] -0.0487 | [2] -0.989 | [3] -0.55 | [4] -0.355 | [5] 0.0594 | [6] -0.0636 | [7] -0.626 | [8] -0.544 | [9] -0.957
